Source: PubChem BioAssay
eIF4H FP inh = inhibitors of RNA binding by human eIF4H | Q15056 | eIF4H fluorescence polarization binding assay | inhibition, % at 35 µM | 290,000 tested, 0.94% active;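 also: calls also rest on retests at 20 µM and on dose response follow-up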
ABCB6 inh MLPCN = inhibitors of human ABC transporter ABCB6. Q9NP58. K562-ABCB6 porphyrin accumulation, flow cytometry, 1 h; stronger effect = lower value. fluorescence ratio to DMSO, % at 10 µM. 360,000 tested, 0.19% active. AID 602162;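 active = fluorescence ratio to DMSO below 75%, the collection mean minus 3 SD; inconclusive = too few cells collected in the well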;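 also: signal is porphyrin accumulated inside mitochondria; 100% equals median channel fluorescence of DMSO control wells; lower ratio means ABCB6 inhibition with less porphyrin fluorescence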
Target sequence (Q9NP58 whole entry, looked up): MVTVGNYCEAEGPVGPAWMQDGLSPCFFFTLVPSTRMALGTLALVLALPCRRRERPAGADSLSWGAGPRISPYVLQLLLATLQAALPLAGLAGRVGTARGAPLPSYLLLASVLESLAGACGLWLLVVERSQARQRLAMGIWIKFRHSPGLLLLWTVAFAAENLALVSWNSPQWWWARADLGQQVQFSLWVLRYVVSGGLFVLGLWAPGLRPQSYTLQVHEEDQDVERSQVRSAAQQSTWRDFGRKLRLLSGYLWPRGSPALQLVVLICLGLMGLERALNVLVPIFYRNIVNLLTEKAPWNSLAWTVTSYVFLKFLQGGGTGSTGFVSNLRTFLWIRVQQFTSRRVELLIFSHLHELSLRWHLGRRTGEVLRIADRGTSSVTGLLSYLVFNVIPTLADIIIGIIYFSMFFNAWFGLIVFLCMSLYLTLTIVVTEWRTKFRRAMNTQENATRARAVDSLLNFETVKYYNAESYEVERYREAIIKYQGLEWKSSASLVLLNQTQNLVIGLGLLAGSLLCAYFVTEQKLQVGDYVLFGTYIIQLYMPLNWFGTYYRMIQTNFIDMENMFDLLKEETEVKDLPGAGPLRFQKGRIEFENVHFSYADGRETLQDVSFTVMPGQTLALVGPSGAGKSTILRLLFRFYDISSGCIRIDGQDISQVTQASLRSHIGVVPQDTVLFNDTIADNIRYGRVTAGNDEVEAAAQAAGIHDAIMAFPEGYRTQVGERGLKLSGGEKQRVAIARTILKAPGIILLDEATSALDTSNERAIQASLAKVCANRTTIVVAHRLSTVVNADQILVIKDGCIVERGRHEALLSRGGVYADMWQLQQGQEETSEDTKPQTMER
AI-2 QS modul = Vibrio harveyi AI-2 quorum sensing modulation. 300,000 tested, 0.4% active. activity change, % at 7.5 µM. AID 2094. Vibrio harveyi JMH597 AI-2 luminescence/OD600 ratio, 9 h; stronger effect = lower value; strain lacks LuxN and CqsS sensors; 0 = neutral-control median; in the data active = activity change below about -75%, passing the limit was not always enough; inconclusive = no clear call, values can overlap the other calls;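 also: luminescence divided by OD600 gain over 9 h not by final OD600 alone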
MLLE-PAM2 inh = inhibitors of microRNA-mediated deadenylation, human PABP1 MLLE binding; AID 588489; inhibition, % at 20 µM; P11940; 360,000 tested, 0.36% active; GST-MLLE / FITC-PAM2 fluorescence polarization; in the data active = inhibition above about 35%, passing the limit was not always enough;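 also: plate controls were DMSO wells with GST-MLLE for no effect and wells lacking GST-MLLE protein for full effect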
PHOSPHO1 inh = inhibitors of human PHOSPHO1 phosphatase; Q8TCT1; recombinant PHOSPHO1, absorbance phosphatase assay; inhibition, % at 13.3 µM; 290,000 tested, 1.1% active; AID 1565; in the data active = inhibition above about 60%
PABP FP inh = blocks human PABP binding to poly(A) RNA; calls only at 35 µM; AID 2014; fluorescence polarization; 290,000 tested, 1% active;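 also: calls also rest on retests at 20 µM and on dose response follow-up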
An asterisk follows results filed as active; i = inactive; ? = inconclusive; / = no result shown; + = active, no number. Sampled rows, rich in hits. Any-hit rate of the full collection: about 2.6%. Unless noted, no rule for the calls is given here.

SMILES	eIF4H FP inh	ABCB6 inh MLPCN	AI-2 QS modul	MLLE-PAM2 inh	PHOSPHO1 inh	PABP FP inh
CCCS(=O)(=O)NC(=O)C1(C)CCCN(C(=O)c2ccc(SC(F)(F)F)cc2)C1 (stereo not given)	/	91	/	6	/	/
O=C(Nc1cc(C(F)(F)F)ccc1N1CCOCC1)C1Cc2ccccc2CN1C(=O)c1ccco1 (stereo not given)	13	103	8	-17	65*	i
CN1C(=O)/C(=C2/C=CC=CN2C)OC1=S	-8	103	7	40*	28	i
Cc1ccc(C(=O)c2sc3nsc(C)c3c2N)cc1	0	91	17	7	98*	i
CCOc1ccc(NC(=O)c2ccc3c(=O)n4c(nc3c2)CCCCC4)cc1	/	99	-1	7	53	/
Cc1c(NC(=O)Nc2cccc(F)c2)c(=O)n(-c2ccccc2)n1C	-4	91	20	1	61*	i
CCCCC(c1nc2ccccc2[nH]1)n1c(=O)c(-c2ccccc2)nc2cc(C)c(C)cc21 (stereo not given)	/	103	/	4	/	/
O=C(O)c1ccc(N/N=C/c2ccc(-c3cc(Cl)ccc3Cl)o2)cc1	59	103	-80*	-10	32	i
Cc1nc(S(=O)(=O)Nc2ccccc2C(=O)NCC2CC2)cn1C	-7	99	/	2	63*	i
CC1(OC(=O)C2CCCC2)C(=O)C=C2C=C3CCCCN3C=C2C1=O (stereo not given)	?	93	36	18	26	?
COc1ccc(C(=O)Nc2nnc(CC(=O)N/N=C/c3ccc(O)cc3O)s2)cc1	76*	101	10	-44	23	i
O=C(O)c1ccc(-n2c(-c3cc(C4CC4)[nH]n3)n[nH]c2=S)cc1	1	90	7	-3	63*	i
CCSc1cc(C2C(C(=O)OC)=C(C)NC3=C2C(=O)CCC3)c(C)o1 (stereo not given)	8	96	18	16	102*	i
C/C=C(/C)C(=O)Nc1cccc(C2=NOC3(C2)C[C@@H](C(N)=O)N(C(=O)CC(c2ccccc2)c2ccccc2)C3)c1 (stereo not given in full)	-2	93	26	-11	35	i
CCOC(=O)CNc1ccc2c(c1)OCO2	?	103	20	127	13	+
Cc1cn([C@H]2C[C@H](O)[C@@H](/C=C/C(=O)NCCN3CCOCC3)O2)c(=O)[nH]c1=O	/	98	/	-1	/	/
O=C(NC1CCCC1)c1sc(=S)n2c1[nH]c(=O)c1ccccc12	2	90	38	27	50	i
CCN(CC)C(=O)CSC(=Nc1ccccc1F)NC#N	46*	95	30	-30	-13	+
CC(C)N1CCCC(C)(C(=O)Nc2nc3ccccc3[nH]2)C1 (stereo not given)	/	95	/	0	/	/
CNc1cccc2c1C(=O)c1ccccc1C2=O	78*	123	-1	41*	9	+
Nc1nnc(SC2CC(=O)N(c3ccccc3)C2=O)s1 (stereo not given)	2	95	-18	42*	98*	i
O=C(C[n+]1ccccc1)N/N=C/c1cc(Br)cc(Br)c1O	26	96	-149*	-13	19	i
CCCCSc1nnc(-c2ccccc2N)c(=O)[nH]1	-1	101	18	0	90*	i
CCCCn1c(SCn2nnc3ccccc3c2=O)nc2cc(S(N)(=O)=O)ccc21	1	97	12	-79	35	i
NC(Cc1ccc(F)cc1)c1csc(NC(=O)NC(c2ccccc2)c2ccccc2)n1 (stereo not given)	/	98	/	-13	/	/
SMILES	eIF4H FP inh	ABCB6 inh MLPCN	AI-2 QS modul	MLLE-PAM2 inh	PHOSPHO1 inh	PABP FP inh
CCCC(=O)N1CCC1(C)C(=O)NS(=O)(=O)c1ccc(C(C)(C)C)cc1 (stereo not given)	/	99	/	-15	/	/
c1ccc(CNc2nc(N3CCOCC3)nc(N3CCOCC3)n2)cc1	-7	101	10	13	-13	i
COC(=O)C1=C(NC(=O)c2ccc(C)c(C)c2)CCS1	1	101	20	39*	-22	i
CC1=NNC(=O)C1CCC(=O)N/N=C/c1ccc(Cl)cc1 (stereo not given)	-7	97	17	-9	28	i
CC(C)C[C@H]1CN(CCCC[C@@H]2CNC(=O)C(=O)N2CC2CCCCC2)C(=O)C(=O)N1Cc1ccccc1	/	98	/	/	/	/
NC(=O)NC(=O)CC1S/C(=N/N=C2\CSC(=O)N2)NC1=O (stereo not given)	12	104	7	43*	-4	i
CC(C)(CS(=O)(=O)[O-])NC(=O)CC[N+](C)(C)CCO	88*	107	20	1	11	+
CCCNC(=O)c1cc(C2CCCCN2C(=O)c2cc(C(C)(C)C)nn2C)on1 (stereo not given)	/	89	/	8	/	/
O=C(CSc1cccc2cccnc12)N/N=C/c1ccc(O)cc1	1	96	14	8	32	i
C=CCNc1nc2c3ccccc3n(C(C)=O)c2s1	0	139	21	5	70*	i
C=C(C)CN(CC)c1nc(N)c2c(N)nc3c(c2c1C#N)CC(=O)N3C12CC3CC(CC(C3)C1)C2	76*	92	13	-14	13	+
CC(=O)c1ccc(-n2c(-c3cc(-c4ccco4)[nH]n3)n[nH]c2=S)cc1	56	97	91	-21	97*	i
Cc1nn(-c2nnc(C)c(=O)[nH]2)c(C)c1SCC(=O)Nc1ccc(C(C)C)cc1	4	109	18	0	62*	i
COc1ccccc1-c1noc2c1C(=O)N(Cc1cn(Cc3ccccc3)nn1)CC2	/	97	/	5	/	/
Oc1cccc(C(Nc2nccs2)c2ccc3cccnc3c2O)c1 (stereo not given)	23	98	-85*	16	16	i
Cc1ccc(NC(=O)CN(C)CC(=O)Nc2ccccc2C#N)cc1	+	98	6	15	4	i
O=C(Nc1nc(-c2ccccn2)cs1)c1ccco1	86	107	32	6	-102	i
CCOC(=O)C1CCN(S(=O)(=O)c2ccc(C)cc2)CC1	-4	109	14	9	-5	i
COc1ccc(NC(=O)c2ccco2)cn1	?	100	13	52*	28	?
CCCCC(O)(CCCC)C(=O)N/N=C(\C)c1ccc(Cl)cc1	84*	101	-2	-4	24	+
OC(c1ccc(F)c(F)c1)c1nc(-c2cccc3cccnc23)cs1 (stereo not given)	/	94	/	-8	/	/
CCN=C1S/C(=C\c2ccc(-c3cccc(C(=O)O)c3)o2)C(=O)N1CC	64*	96	31	9	42	i
